Assay outcomes (PubChem BioAssay)
An excerpt weighted towards active compounds, which were near 5.3% of everything screened.
HIF activator: HIF pathway transcriptional activation. U2OS HRE-luciferase reporter, luminescence; normalized: DMSO 0%, desferrioxamine 100%. activation, % at 7.5 µM (by protocol). 300,000 compounds, 0.32% hits. AID 1910;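 active = mean activation of at least 10% of the iron chelator positive control signal, with at least half of replicates also reaching 10%; inconclusive = mean and replicate majority disagree about reaching 10%; inactive = mean and most replicates under 10%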
SUMO Mot1 rescue: inhibitors of SUMOylation pathway: yeast Mot1-301 growth rescue; S. cerevisiae Mot1-301 growth rescue, ATP luminescence, 38.5C; percent above DMSO median, 100 means doubled; 320,000 compounds, 1% hits; growth rescue, % at 18.8 µM;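 active = every valid replicate shows activation above 250% relative to neutral control wells; inactive = the rest, any valid replicate at or below 250%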;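 note: OY570 slx delta 5 strain wells were the positive control but not used for scaling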
PfM18AAP inh-1: PfM18AAP enzyme inhibition; AID 1822; recombinant PfM18AAP, H-Glu-NHMec fluorogenic cleavage; 290,000 compounds, 1.2% hits; inhibition, % at 7.35 µM;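 active = inhibition above the campaign mean inhibition over all tested compounds plus 3 SD, cut at about 28% in these data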;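 note: 0% = plate median of test compound wells and 100% = 2 mM ZnCl2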
ALR inh: blocks human ALR sulfhydryl oxidase activity; 290,000 compounds, 3.8% hits; inhibition, % (concentration not given with the values); purified ALR, DTT oxidation, H2O2 HRP-luminol luminescence; AID 485317; P55789;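 active = mean replicate inhibition above about 79%, with every replicate also reaching it, limit read from the data; inconclusive = only one of the two criteria met; inactive = mean below limit and not every replicate reaching it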
Target sequence (P55789 whole entry, looked up): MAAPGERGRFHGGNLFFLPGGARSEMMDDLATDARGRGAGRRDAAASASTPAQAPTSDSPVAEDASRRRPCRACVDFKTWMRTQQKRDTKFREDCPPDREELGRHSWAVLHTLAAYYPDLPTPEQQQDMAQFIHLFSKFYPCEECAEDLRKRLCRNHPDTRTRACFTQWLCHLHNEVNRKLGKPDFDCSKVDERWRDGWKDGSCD
PfM18AAP inh-2: confirmation of Plasmodium falciparum M18 aspartyl aminopeptidase inhibitors. inhibition, % at 7.35 µM. 2,400 compounds, 28% hits. shares compounds with PfM18AAP inh-1. recombinant PfM18AAP, H-Glu-NHMec fluorogenic cleavage;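 active = mean inhibition over replicate wells above the hit cutoff set for the earlier primary screen, cut at about 29% in these data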;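 note: 0% = median of test compound wells and 100% = 2 mM ZnCl2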
CTSL1 confirm: Cathepsin L (human) inhibition, confirmation | shares compounds with PfM18AAP inh-1 | purified cathepsin L1, Z-Leu-Arg-MCA fluorescence | inhibition, % at 5.96 µM | 2,400 tested, under 10 active;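 active = average inhibition across replicates above the hit cutoff set in the earlier primary screen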;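 note: 0% = median of test compound wells and 100% = Z-Phe-Ala-diazomethylketone 1 µM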
Target sequence (P07711 whole entry, looked up): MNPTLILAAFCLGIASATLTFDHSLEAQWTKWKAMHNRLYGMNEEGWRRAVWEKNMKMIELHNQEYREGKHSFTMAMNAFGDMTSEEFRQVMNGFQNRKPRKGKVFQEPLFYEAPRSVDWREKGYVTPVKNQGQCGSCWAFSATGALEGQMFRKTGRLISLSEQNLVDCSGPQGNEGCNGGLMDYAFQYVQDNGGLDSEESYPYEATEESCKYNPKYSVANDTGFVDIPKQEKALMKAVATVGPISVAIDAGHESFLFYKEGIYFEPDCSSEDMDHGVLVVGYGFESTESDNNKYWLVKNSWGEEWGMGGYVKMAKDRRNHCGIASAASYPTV
* hit, by the source's call.

What do the screens show for `COc1ccc(C(=O)OCC(=O)Nc2nnc(-c3ccccc3)o2)cc1`?
HIF activator: 0; SUMO Mot1 rescue: -12; PfM18AAP inh-1: 42*; ALR inh: 5; PfM18AAP inh-2: -21; CTSL1 confirm: -9

What do the screens show for `Oc1ccc(O)c(Cc2nc3ccccc3[nH]2)c1`?
HIF activator: 0; SUMO Mot1 rescue: -1; PfM18AAP inh-1: 44*; ALR inh: 10; PfM18AAP inh-2: 71*; CTSL1 confirm: -6

How did CCOc1ccc(N(CC)C(=O)CCS(=O)(=O)c2cccc3nonc23)cc1 do in these assays?
HIF activator: 0; SUMO Mot1 rescue: 6; PfM18AAP inh-1: -2

How did COc1ccc(/C=C(\C#N)C(=O)Nc2cc(S(=O)(=O)N3CCOCC3)ccc2N2CCCC2)cc1 do in these assays?
HIF activator: 0; SUMO Mot1 rescue: -19; PfM18AAP inh-1: 40*; ALR inh: -7; PfM18AAP inh-2: 0; CTSL1 confirm: -4

What do the screens show for `Cc1cc(Br)ccc1NC(=O)CN(C)C(=O)CN1C(=O)NC(C)(C2CC2)C1=O` (stereo not given)?
SUMO Mot1 rescue: -6; ALR inh: -2

Results for COCCCNC(=S)NNC(=O)c1ccc2c(c1)OCO2 ?
HIF activator: 0; SUMO Mot1 rescue: 260; PfM18AAP inh-1: 35*; ALR inh: 21; PfM18AAP inh-2: 14; CTSL1 confirm: -1

What do the screens show for `Cc1cccc(CCNS(=O)(=O)c2ccc3c(c2)CCN3C(=O)CCC(=O)O)c1`?
HIF activator: 0; SUMO Mot1 rescue: -1; PfM18AAP inh-1: 6; ALR inh: 1

Results for Cc1noc(NS(=O)(=O)c2ccc(NC(=O)CSc3n[nH]c(-c4ccccc4)n3)cc2)c1C ?
HIF activator: -1; SUMO Mot1 rescue: 129; PfM18AAP inh-1: -10; ALR inh: 12

What do the screens show for `CCOC(=O)c1sc2nc(N3CCOCC3)c3c(c2c1N)CCC3`?
HIF activator: 0; SUMO Mot1 rescue: -16; PfM18AAP inh-1: 10; ALR inh: 0

Results for CC(=O)Nc1ncc(Cc2ccc(Cl)cc2Cl)s1 ?
HIF activator: 0; SUMO Mot1 rescue: 7; PfM18AAP inh-1: 2; ALR inh: -7

How did Cc1cccc(NC(=S)NC2CCCCC2)n1 do in these assays?
HIF activator: 0; SUMO Mot1 rescue: 21; PfM18AAP inh-1: 36*; ALR inh: -2; PfM18AAP inh-2: 8; CTSL1 confirm: 2

What do the screens show for `CCCS(=O)(=O)N1CCCC(C(=O)NCCCN(C)Cc2ccccc2)C1` (stereo not given)?
HIF activator: 0; SUMO Mot1 rescue: -22; PfM18AAP inh-1: 1; ALR inh: 1

What do the screens show for `NC(=S)N/N=C\c1ccccc1OCc1ccccc1`?
HIF activator: 0; SUMO Mot1 rescue: -3; PfM18AAP inh-1: -1; ALR inh: 4

How did O=C(Nn1cnnc1)c1cc([N+](=O)[O-])cc([N+](=O)[O-])c1 do in these assays?
HIF activator: 1; SUMO Mot1 rescue: -4; PfM18AAP inh-1: 45*; ALR inh: -81; PfM18AAP inh-2: 49*; CTSL1 confirm: -3

What do the screens show for `COc1ccc(/C=N/Nc2cc(C)nc3c(C)cccc23)cc1`?
HIF activator: 2; SUMO Mot1 rescue: 6; PfM18AAP inh-1: 12; ALR inh: 5

Results for COCc1cc(C)n(CC(=O)N/N=C/c2ccc(-c3ccc(Cl)c(C(=O)O)c3)o2)c(=O)c1C#N ?
HIF activator: 0; SUMO Mot1 rescue: -16; PfM18AAP inh-1: 7; ALR inh: 5

How did Cc1nnc(-c2ccc(Oc3ccc(Br)cc3)c([N+](=O)[O-])c2)o1 do in these assays?
HIF activator: 0; SUMO Mot1 rescue: 8; PfM18AAP inh-1: 33*; ALR inh: 2; PfM18AAP inh-2: -55; CTSL1 confirm: -1

How did O=C(O)c1ccc(S(=O)(=O)c2ccc3c(c2)C(=O)N(c2ccc(O)cc2)C3=O)cc1 do in these assays?
HIF activator: -1; SUMO Mot1 rescue: -11; PfM18AAP inh-1: 33*; PfM18AAP inh-2: -49; CTSL1 confirm: -1

Results for CCCCn1c(N)c(N(C)C(=O)C2CC(=O)N(Cc3ccco3)C2)c(=O)[nH]c1=O (stereo not given) ?
SUMO Mot1 rescue: -15

Results for O=C(CCC(=O)N1CCN(c2ccc(O)cc2)CC1)c1cccs1 ?
HIF activator: 0; SUMO Mot1 rescue: 32; PfM18AAP inh-1: 53*; ALR inh: 99*; PfM18AAP inh-2: -18; CTSL1 confirm: -29

Results for COC(=O)c1ccccc1NC(=O)N1CCN(c2ccc(OC)cc2)CC1 ?
HIF activator: 0; SUMO Mot1 rescue: -2; PfM18AAP inh-1: -9; ALR inh: 41

What do the screens show for `CC(/C=N/n1c(-c2ccco2)n[nH]c1=S)=C\c1ccccc1`?
HIF activator: 1; SUMO Mot1 rescue: 11; PfM18AAP inh-1: 17; ALR inh: 55

How did CN(C)c1ccc(C(=S)N2CCN(c3ccc([N+](=O)[O-])cc3)CC2)cc1 do in these assays?
HIF activator: 0; SUMO Mot1 rescue: -8; PfM18AAP inh-1: 47*; ALR inh: -2; PfM18AAP inh-2: 7; CTSL1 confirm: 5

How did O=c1c2ccccc2nc(COc2ccccc2)n1/N=C/c1ccc(O)c(O)c1 do in these assays?
HIF activator: 1; SUMO Mot1 rescue: -14; PfM18AAP inh-1: 53*; ALR inh: 98*; PfM18AAP inh-2: 25; CTSL1 confirm: 6

How did COc1cccc(/C=N/NC(=O)N/N=C/c2cccc(OC)c2O)c1O do in these assays?
HIF activator: 3; SUMO Mot1 rescue: 61; PfM18AAP inh-1: 33*; ALR inh: 45; PfM18AAP inh-2: 2; CTSL1 confirm: -4

How did O=C(CSc1nnc(NC(=O)C2CC2)s1)Nc1ccc2c(c1)OCCO2 do in these assays?
HIF activator: -1; SUMO Mot1 rescue: 11; PfM18AAP inh-1: 1; ALR inh: -3

What do the screens show for `Oc1ccc(-c2csc(Nc3ccccn3)n2)cc1O`?
HIF activator: 5; SUMO Mot1 rescue: -4; PfM18AAP inh-1: 64*; ALR inh: 98*; PfM18AAP inh-2: 47*; CTSL1 confirm: -4

Results for CCCCN(C(=O)CN1C(=O)C2CCCCC2C1=O)c1c(N)n(CCC)c(=O)[nH]c1=O (stereo not given) ?
HIF activator: 0; SUMO Mot1 rescue: -4; ALR inh: -1

How did CC(/C=N/n1c(-c2ccccn2)n[nH]c1=S)=C\c1ccccc1 do in these assays?
HIF activator: -1; SUMO Mot1 rescue: 1; PfM18AAP inh-1: -2; ALR inh: 96*

How did O=c1[nH]nc(CNc2ccc(O)cc2)c2ccccc12 do in these assays?
HIF activator: 0; SUMO Mot1 rescue: 29; PfM18AAP inh-1: 35*; ALR inh: 100*; PfM18AAP inh-2: -18; CTSL1 confirm: 0

Results for O=C(NNc1cccc(Cl)n1)Nc1ccccc1Cl ?
HIF activator: 2; SUMO Mot1 rescue: -24; PfM18AAP inh-1: 50*; PfM18AAP inh-2: 34*; CTSL1 confirm: -3

What do the screens show for `COc1ccc(N2CCN(C(=O)COc3ccc(S(=O)(=O)N4CCOCC4)cc3C)CC2)cc1`?
HIF activator: -3; SUMO Mot1 rescue: -9; PfM18AAP inh-1: 2; ALR inh: 43

What do the screens show for `C/C(Cn1nc([N+](=O)[O-])cc1C)=N\NC(=O)c1ccc(O)cc1O`?
HIF activator: 0; SUMO Mot1 rescue: -3; PfM18AAP inh-1: 41*; ALR inh: 5; PfM18AAP inh-2: 4; CTSL1 confirm: 6
